Out of some 220,000 compounds screened, about 3,300 (1.5%) were called active.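 The calls were made as follows: active = compounds that cut the protein-peptide binding signal by more than 50% relative to plate controls in a single-dose test; inactive = the rest.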 Shown is part of a subset that was picked to be rich in actives.
target: Induced myeloid leukemia cell differentiation protein Mcl-1 (Homo sapiens) (UniProt Q07820); experiment: disruptors of Mcl-1 and Noxa BH3 peptide – biochemical, TR-FRET, 1536-well, primary screen (AID 1022); details: TR-FRET Mcl-1/Noxa peptide binding, 2 h; at 21.7 µM; hits give high values;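 also: His-tagged Mcl-1 with rhodamine Noxa BH3 peptide and terbium anti-His antibody; 0% = Mcl-1 plus Noxa peptide wells and 100% = peptide-only wells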
Sequence (Q07820 whole entry, looked up): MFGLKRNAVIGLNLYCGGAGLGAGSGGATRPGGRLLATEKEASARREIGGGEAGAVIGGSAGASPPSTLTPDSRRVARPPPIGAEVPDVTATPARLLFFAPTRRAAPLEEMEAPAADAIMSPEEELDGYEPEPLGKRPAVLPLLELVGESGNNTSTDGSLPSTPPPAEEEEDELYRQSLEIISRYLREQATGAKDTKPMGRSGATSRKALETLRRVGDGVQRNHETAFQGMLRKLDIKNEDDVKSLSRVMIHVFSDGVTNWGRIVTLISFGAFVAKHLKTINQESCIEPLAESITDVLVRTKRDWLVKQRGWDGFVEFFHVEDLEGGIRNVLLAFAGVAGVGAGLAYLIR

inhibition, inactive:
COc1ccc2c(CC(=O)OCC(=O)NC(N)=O)coc2c1 8.39%
Cc1ccc(CSc2nnc(-c3cnccn3)n2C)cc1 2.82%
C/C(=N/NC(=O)c1ccn(C)n1)c1ccncc1 -1.7%
CCn1c(-c2cc(OC)ccc2OC)csc1=Nc1c(C)n(C)n(-c2ccccc2)c1=O 10.7%
COc1ccc(NC(=S)NCCN2CCC(C)CC2)cc1 19.6%
Cc1ccc(S(=O)(=O)Nc2nc3ccccc3s2)cc1[N+](=O)[O-] 9.42%
O=C(Nc1ccc(F)cc1)N1CCN(c2ccc(F)cc2)CC1 -20.8%
Cc1cnc(NC(=O)Cn2cnc3c2c(=O)n(C)c(=O)n3C)s1 3.66%
CC(C)(C)c1ccc(/C=C2\Oc3c(ccc(O)c3CN3CCN(CCO)CC3)C2=O)cc1 23.9%
Cc1ccc(N2C(=O)CC(Sc3ncn[nH]3)C2=O)cc1 (stereo not given) -10.1%
COc1cc(C(=S)NC2CCCCC2)ccc1O 14.7%
NC1=NC(=O)S/C1=C\c1ccc(O)cc1 12.7%
CC(NC(=S)Nc1ccccc1)C(c1cccs1)N1CCOCC1 (stereo not given) -2.6%
CNC1(c2nnnn2-c2c(C)cccc2C)CCOC(C)(C)C1 (stereo not given) -14.2%
Fc1cc(F)c2nc(Nc3nc4c(F)cccc4s3)sc2c1 -45.8%
C=CC1C(OC2OC(CO)C(O)C(O)C2O)OC=C(C(=O)OC)C1CC1CC(=O)CC(CC(=O)CCc2ccc(O)cc2)O1 (stereo not given) 18.5%
COC(=O)c1cc(N2CCNCC2)nc2ccccc12 -2.31%
C/C=C\C=C\C(=O)N1CC2(CC(c3cccc(NC(=O)/C(C)=C\C)c3)=NO2)C[C@H]1C(N)=O (stereo not given in full) -3.38%
O=C(Nc1ccc(S(=O)(=O)Nc2nccs2)cc1)c1cc(=O)[nH]c2ccccc12 38.3%
CC(C)NC(=O)NNc1c(Cl)cncc1Cl 3.37%
CCc1nnc(NC(=O)/C=C/c2ccc(C)o2)s1 19.4%
CC(=O)NC(CC(=O)Nc1nccs1)c1ccccc1 (stereo not given) -8.98%
Cc1oc(C(N)=O)cc1COc1ccc(C(N)=O)cc1 7.05%
NCC(=O)c1cccc2ccc[n+]([O-])c12 17.5%
CCN(CC)CCCNC(=O)c1ccc2c(=O)n(Cc3ccc4c(c3)OCO4)c(=S)[nH]c2c1 25.2%
O=C(CNC(=O)COc1ccccc1)NCCc1ccccn1 23.7%
COc1cc(C=O)ccc1Oc1nnnn1-c1ccccc1 -17.8%
Cc1ccc(C)c(SCc2nc3sc(C(=O)O)c(C)c3c(=O)[nH]2)c1 7.18%
N/C(=N\OC(=O)CCn1cccc(C(F)(F)F)c1=O)c1ccc(OC(F)(F)F)cc1 -5.59%
NC(N)=N/N=C/c1ccc(Cl)c([N+](=O)[O-])c1 8.52%
CCOC(=O)c1sc2nc(CSCC(=O)OCc3ccc(C(=O)OC)o3)[nH]c(=O)c2c1C 11.7%
CCn1c(COc2ccccc2)nnc1SCC(=O)NCc1ccco1 -18.1%
O=C(Nc1cccc2c1N(C(=O)c1ccco1)CCC2)c1ccco1 18.1%
COc1cc(/C=N/Nc2nc3ccccc3s2)ccc1O 27.8%
CC(C)(C)c1cc(C(=O)NN)n(Cc2ccc(Cl)cc2Cl)n1 -5.62%
Cc1c(NC(=O)C(=O)N/N=C/c2cccs2)c(=O)n(-c2ccccc2)n1C -17.4%
O=C(CSc1nnc(-c2ccco2)n1Cc1ccccc1)NC(=O)NCc1ccco1 31.8%
O=C(c1ccco1)N1CCN(CCOc2ccccc2)CC1 10.5%
COc1ccc2nc(Nc3nc(-c4ccncc4)cs3)sc2c1 43.5%
COC(=O)Cc1nc2ccccc2[nH]1 9.2%
N#CC1=C(N)Oc2c(ccc3cccnc23)C1c1ccncc1 (stereo not given) -11.2%
O=c1c(-c2ccccc2)coc2cc(O)ccc12 3.79%
Nc1ccccc1Sc1ccc(C(F)(F)F)cc1[N+](=O)[O-] -1.26%
Cc1ccnc(N2CCC(C(=O)NC3CCCCCC3)CC2)n1 -9.93%
C/C(=N\NC(=O)c1cccnc1)c1ccc(-c2ccccc2)cc1 2.98%
CCOc1ccc(N=C2SC(C(=O)O)CC(=O)N2C)cc1 (stereo not given) 16.1%
COc1cc(NC(=O)c2ccc(CNc3c(N4CCCC4)c(=O)c3=O)cc2)cc(OC)c1OC 8.38%
Cc1cc(C)cc(NC(=O)C2CCN(c3nc(C)cc(C)n3)CC2)c1 -11.6%
Cc1occc1C(=O)NNC(=S)NCC(C)C -22.4%
COC(=O)c1ccc(COc2ccc(/C=N/NC(=O)C(=O)Nc3ccc(OC)cc3)cc2OC)o1 -4.48%
CC(=O)NC(=S)Nc1ccc(NC(=O)c2cccnc2)cc1 1.75%
O=C(Nc1cccc(C(F)(F)F)c1)c1cnccn1 3.57%
Cc1cc(NCc2cccnc2)no1 -9.18%
C#CCO[C@@H]1C[C@H](n2cnc3c(=O)[nH]c(NC(=O)C(C)C)nc32)O[C@@H]1CO -275%
S=c1[nH]nc(-c2ccccc2)n1/N=C/c1c[nH]c2ccccc12 13.7%
O=[N+]([O-])c1ccc(N=Cc2c(O)ccc3ccccc23)cc1 -1.02%
Cn1cccc1/C=C1\SC(=S)N(NC(=O)c2ccc(Cl)cc2)C1=O 18.5%
S=C(NCCc1ccccc1)N1CCCCC1 21.5%
CC(C)Oc1ccc(CCC(=O)NNC(=S)NCc2ccccc2)cc1 0.21%
CC(C)(C)C(=O)OCc1nc(-c2ccc(O)c(O)c2)cs1 46.4%
O=C(Cc1ccccc1)NCc1ccc(F)cc1 -0.05%
O=C(NCc1ccccn1)c1cc(Br)ccc1Cl 15.5%
CC(=O)Nc1ccc(NC(=O)CSc2ncnc3c2cnn3Cc2ccccc2)cc1 9.1%
O=C(CS(=O)(=O)c1ccc(C(F)(F)F)cn1)NNC(=O)c1ccccc1 -2.05%
COc1ccc(CN2CCOC2=O)cc1OC 6.85%
Cc1c(C)c(C)c2[nH]c(=S)[nH]c2c1C 2.53%
O=C(CC(c1ccccc1)c1cc(Cl)ccc1O)NCCN1CCOCC1 (stereo not given) -4.69%
O=C(C1=C(O)C(=O)N(Cc2ccccc2)C1c1ccco1)c1ccco1 (stereo not given) 24.5%
COc1ccc(COCC(O)CN2CCC(C(N)=O)CC2)cc1 (stereo not given) 4.43%
O=C(NNC(=O)c1cnccc1C(F)(F)F)c1ccc(Cl)cc1 11.9%
COc1cccc(N2C(=O)CC(N3CCc4ccccc4C3)C2=O)c1 (stereo not given) -10.9%
O=C(CC12CC3CC(CC(C3)C1)C2)NCc1ccco1 2.69%
O=C(COC(=O)CCC(=O)c1cccs1)NCc1ccco1 41%
COc1ccc(NC(=S)N2CCc3cc(OC)c(OC)cc3C2)cc1 11.1%
CC(/C=N/NC(=O)c1ccncc1)=C\c1ccco1 16.1%
Cc1ccc(-c2cc(C(=O)N/N=C/C=C/c3ccco3)c3ccccc3n2)cc1C 19.7%

inhibition, active:
O=[N+]([O-])c1c(NCCO)cc(Sc2nc3ccccc3s2)c2nonc12 79.7%
Cc1cc(C(=O)NNC(=O)c2cccc(S(=O)(=O)N3CCOCC3)c2)c2ccccc2n1 63.2%
CC1=C/C(=N\OS(=O)(=O)c2ccccc2)C=CC1=O 61.2%
O=C(N/N=C/c1ccc([N+](=O)[O-])o1)c1cn(-c2ccccc2)nc1-c1ccc(F)cc1 65.5%
CN(C)c1ccc(/C=N/N(Cc2ccccc2)c2ccccc2)cc1 95.7%
C=CCn1c2ccccc2c2nnc(SCc3[nH]c(=O)[nH]c3C(=O)CCCCC(=O)OCC)nc21 52.5%
O=C(/C=C/c1ccc(Cl)c([N+](=O)[O-])c1)c1cccnc1 52.5%
Cc1[nH]c2ccccc2c1/C=N\NC(=O)Cn1nnc(-c2ccccc2)n1 62.8%
CCN1CCN(c2nc(Nc3cccc(F)c3)nc(N)c2[N+](=O)[O-])CC1 56.7%
c1ccc(CSc2nnc(-c3ccco3)n2Cc2ccccc2)cc1 53%
Cc1cc(C(=O)N/N=C/c2ccc(O)c([N+](=O)[O-])c2)c(C)n1-c1ccc(F)cc1 87.3%
C/C(=N/Nc1nc(-c2ccccc2)c(CC(=O)O)s1)c1ccccc1 55.8%
Cc1ccc(NN=Nc2nc3c([nH]2)c(=O)n(C)c(=O)n3C)cc1 55.6%
CCOc1ccc(N=C2NC(=O)S/C2=C\c2ccc(O)cc2)cc1 98.8%
O=[N+]([O-])C(=c1ccc2c(c1)N1C3=C(CCCC3)CC3CCCCC31N=2)[N+](=O)[O-] (stereo not given) 99.2%
CC1=C(C)CC2C(=O)N(c3cccc4ccccc34)C(=O)C2C1 (stereo not given) 53.5%
O=C1/C(=C/c2coc3ccc(O)cc3c2=O)SC(=S)N1c1ccccc1 56.9%
O=C(COC(=O)C12CC3CC(CC(C3)C1)C2)NCc1ccco1 54.8%
CC(/C=N/NC(=O)c1cc(-c2ccc3ccccc3c2)n[nH]1)=C\c1ccco1 78.8%

Reference: PubChem BioAssay AID1022 (Emory University Molecular Libraries Screening Center, 2008)
